A selection: hits, their analogues and other compounds. The true share with any hit is near 18%.
TDP1 inh – TDP1 (human) enzyme inhibition. recombinant TDP1, AlphaScreen DNA substrate cleavage. Potency, µM (highest dose often 130 µM), inactives show top-dose activity change, negative = inhibition, hits mostly inhibitors. hit rate 0.28% among 350,000; also: potency is read from the fitted curve at half-maximal effect; nearly all actives have a fitted effect of over 40% in size
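Enzyme-compound mixtures sat 15 min at room temperature, followed by a 5 min reaction with 15 nM final substrate and 10 min with AlphaScreen beads. Recombinant human Tdp1 was used at 1 nM final.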
DT40 TDP1 no CPT – qHTS for Inhibitors of human tyrosyl-DNA phosphodiesterase 1 (TDP1): qHTS in cells in absence of CPT. hit rate 15% among 420,000. AID 686978, 2013. DT40 Tdp1-/- hTDP1 cells, no CPT, ATP luminescence, 48 h. Potency, µM (doses to about 46.2 µM), without a hit: at the highest dose activity change, negative = growth inhibition, hits mostly inhibitors; also: potency is read from the fitted curve at half-maximal effect; nearly all actives have a fitted effect of over 55% in size
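Readout: luminescence from CellTiter-Glo after 30 min in the dark at RT. Cells: DT40 Tdp1-/- with stable hTDP1, 400/well. Exposure: compounds alone, ≥48 hr, 37 °C.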
Six1-Eya2 inh – blocks human Six1 binding to Eya2; Q15475+O00167; AlphaScreen GST-Six1/His-Eya2 binding, biochemical; stronger effect = lower value; activity change, % (no concentration beside the values); hit rate 0.56% among 360,000; in the data active = activity change below about -65%; inconclusive = mostly about -30% to -63%
Target sequence (O00167 whole entry, looked up): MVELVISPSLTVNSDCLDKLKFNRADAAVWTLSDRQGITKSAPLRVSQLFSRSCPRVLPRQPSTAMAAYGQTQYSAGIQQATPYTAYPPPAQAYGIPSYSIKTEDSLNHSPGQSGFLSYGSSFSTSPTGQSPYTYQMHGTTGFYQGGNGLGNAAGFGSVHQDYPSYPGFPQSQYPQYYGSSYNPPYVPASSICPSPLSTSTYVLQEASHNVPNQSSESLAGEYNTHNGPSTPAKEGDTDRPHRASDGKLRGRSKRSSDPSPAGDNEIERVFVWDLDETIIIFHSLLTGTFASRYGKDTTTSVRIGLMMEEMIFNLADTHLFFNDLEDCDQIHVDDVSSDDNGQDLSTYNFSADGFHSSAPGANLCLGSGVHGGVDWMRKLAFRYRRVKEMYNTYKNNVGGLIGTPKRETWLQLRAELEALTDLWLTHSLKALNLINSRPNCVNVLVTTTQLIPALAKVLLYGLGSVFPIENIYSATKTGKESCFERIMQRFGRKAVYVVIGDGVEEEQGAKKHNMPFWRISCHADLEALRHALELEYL
Target sequence (Q15475 whole entry, looked up): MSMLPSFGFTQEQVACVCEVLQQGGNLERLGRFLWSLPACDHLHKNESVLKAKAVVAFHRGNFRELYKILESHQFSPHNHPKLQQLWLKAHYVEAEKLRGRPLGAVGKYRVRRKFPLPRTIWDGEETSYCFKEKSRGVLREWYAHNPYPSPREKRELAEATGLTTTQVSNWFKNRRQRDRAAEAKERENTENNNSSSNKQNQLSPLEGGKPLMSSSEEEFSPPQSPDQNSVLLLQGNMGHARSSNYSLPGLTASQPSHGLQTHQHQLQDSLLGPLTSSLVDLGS
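AlphaScreen luminescence read after one hour at 37 °C in darkness. Pin-transferred compounds met GST-Six1 and His-Eya2 protein (5X stock 250 nM/500 nM) plus glutathione donor and Ni-chelate acceptor beads (5X, 50 ug/mL).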
TDP1 cell CPT – DT40-hTDP1 cell growth loss with CPT; chicken DT40 Tdp1-/-;hTDP1 cells + 20 nM CPT, ATP luminescence, 48 h; Potency, µM (highest dose often 46.2 µM), without a hit: at the top dose activity change, negative = growth inhibition, hits mostly inhibitors; hit rate 12% among 420,000; also: potency is read from the fitted curve at half-maximal effect; nearly all actives have a fitted effect of over 55% in size
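Chicken DT40 Tdp1-/- cells stably complemented with human TDP1 were seeded at 400 cells/well in medium containing 20 nM camptothecin, exposed to pin-transferred compounds, and grown at 37 °C for at least 48 hr. Viability was read as ATP luminescence.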
IL-1B inflam inh – inhibitors of inflammasome signaling (IL-1 beta secretion); THP-1 LPS/ATP IL-1B secretion, AlphaLISA, 16 h; stronger effect = lower value; activity change, % at 57.5 µM; hit rate 4.7% among 360,000; in the data active = activity change below about -50%; inconclusive = mostly about -30% to -49%
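Secreted IL-1B measured by AlphaLISA bead assay after 16 h compound exposure of THP-1 cells; compounds (final up to 57.5 uM) added 1 h before LPS (250 ng/mL) and ATP (1.25 mM) stimulation; lower signal means less secretion.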
CtBP-E1A inh – blocks the CtBP interaction with E1A; activity change, % (no concentration beside the values); hit rate 0.49% among 340,000; AlphaScreen GST-E1A/His-CtBP binding, 1536-well; stronger effect = lower value; in the data active = activity change below about -65%; inconclusive = mostly about -30% to -63%
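GST-E1A and His-tagged CtBP (125 nM each as 5X stock) were preincubated with pin-transferred compound for 2 h at 37 °C in the dark, then glutathione donor and nickel acceptor beads were added for 1 h before AlphaScreen reading.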
* = called active by the depositor; ? = inconclusive; / = no result given; ! = not active in a repeat; [ ] = another dose, or the depositor's remark. Unless noted, calls follow the shape of the dose curve; as a rule, active = well fitted curve in the direction sought with a large enough effect; inconclusive = small, poorly fitted or top-dose-only effect, or another doubt; inactive = no such curve, though single readings can be large; an effect the other way counts as inactive or inconclusive. % is scaled to controls: 0 for no effect and ±100 for the full control effect.

SMILES | TDP1 inh | DT40 TDP1 no CPT | Six1-Eya2 inh | TDP1 cell CPT | IL-1B inflam inh | CtBP-E1A inh
CC(C(=O)Nc1ccccc1)C(=O)Nc1ccccc1 | / | 4.7% | -11.2 | -1.3% | -4.6 | 8.9
OC(c1cccs1)(c1cccs1)C1C[N+]2(CF)CCC1CC2 (configuration not stated) | 2.8% | 1.1% | 5.4 | -2.7% | 1.5 | 6.4
COc1cc(/C=N/NC(=O)c2cc(-c3ccccc3Cl)nc3ccccc23)cc(OC)c1O | / | 6.51µM* | -24.7 | ? | -10.1 | -11.9
O=C1Nc2c(Cl)cc(Cl)cc2C1=O | / | 10.3µM* | -3.6 | 7.31µM* | -92.6* | ?
CC(=O)Nc1ccc(/C=N/Nc2nc3ccccc3s2)cc1 | 5.1% | -24.8% | 2.8 | -27.2% | 51.6 | /
O=C(c1cc(S(=O)(=O)N2CCN(c3ccccc3)CC2)ccc1Cl)N1CCCCCCC1 | -8.4% | 14.6µM* | -5.4 | ? | -52.6* | -6.7
COC(=O)c1ccccc1NC(=O)c1onc(C)c1Cl | / | 3.5% | -6.4 | 6.5% | 32.5 | 1.6
COC(=O)C1=C(C)NC(C)=C([N+](=O)[O-])C1c1ccccc1C(F)(F)F (configuration not stated) | 10.7%[56.1 µM] | 12.3µM*! | -4.1 | 17.4µM* | -12.0 | -27.2
CC1(C(=O)NS(=O)(=O)c2ccc(F)cc2F)CCN1C(=O)CCc1ccccc1 (configuration not stated) | / | 0.2% | 4.8 | -2.9% | 9.0 | -1.3
CC(C)c1ccc(NC(=S)Nc2ccc3[nH]c(=O)[nH]c3c2)cc1 | 3.5% | 4.4% | -0.6 | -3.0% | -1.9 | 1.9
N#Cc1nc(COc2ccccc2F)oc1NCCc1ccccc1 | 10.3% | -19.0% | -17.8 | -5.3% | -76.6* | -12.3
O=C(O)CCCCCN1C(=O)/C(=C\c2ccc(-c3ccc(Cl)cc3)o2)SC1=S | 39.8µM* | ? | -6.9 | ? | 6.4 | 3.6
COc1ccc(-c2noc(C3CCCN(C(=O)c4c(F)cccc4F)C3)n2)cc1OC (configuration not stated) | / | ? | -0.3 | ? | -16.7 | -12.3
CCOC(=O)c1c(C)n(-c2ccccc2)c2ccc(OC(=O)c3ccccc3)cc12 | 0.4%[12.3 µM] | 16.4µM* | / | ? | / | /
CN(c1ccc(C(=O)NCc2ccncc2)cc1)S(C)(=O)=O | -3.3% | ? | 7.3 | -17.9% | -2.7 | 5.2
COc1ccc(-c2nc(S(=O)(=O)c3ccc(C)cc3)c(N3CCCC3)o2)cc1 | 6.2% | -24.6% | -3.4 | -19.1% | 18.6 | -20.0
COc1ccc(NC(=O)c2cc(C)nc3ccccc23)c(OC)c1 | 5.1% | -8.1% | -1.2 | 12.7% | 31.5 | -3.2
CCOc1ccc(NC(=O)CCc2c(C)nc3c(-c4ccccc4)c(C)nn3c2C)cc1 | 3.5% | ? | / | -17.3% | / | /
CCOc1ccc(C2C(C(=O)Nc3ccc(C)cc3C)=C(C)Nc3c(C(=O)Nc4ccc(C)cc4)cnn32)cc1OC (configuration not stated) | 4.2% | -6.4% | / | -12.9% | / | /
NS(=O)(=O)c1ccc(S(=O)(=O)N2CCN(c3nc(-c4ccccc4)nc4ccccc34)CC2)cc1 | 1.0% | ? | / | ? | / | /
Cc1ccc(N(C(=O)c2csnn2)C(C(=O)NC(C)(C)C)c2ccccn2)cc1 (configuration not stated) | 3.6% | -27.6% | 4.9 | -14.6% | 6.7 | 0.0
COc1ccc(N2CCN(C(=O)c3cn(C4CCCC4)c(=O)c4c3c3ccccc3n4C)CC2)cc1 | 6.6% | 16.4µM* | ? | 16.4µM* | -14.1 | ?
CCN(CC)CCNC(=S)Nc1ccc2nc(N3CCN(CC)CC3)cc(C)c2c1 | / | ? | -3.9 | ? | -58.6* | -5.5
Cc1ccc(-c2noc(-c3ccc(N4CCOCC4)c([N+](=O)[O-])c3)n2)cc1 | 0.0% | 20.6µM* | / | -14.4% | / | /
CCOC(=O)c1ccc(S(=O)(=O)Nc2ccc(N3CCOCC3)cc2)cc1 | 6.4% | ? | -7.3 | 20.6µM* | 0.8 | 0.1
SMILES | TDP1 inh | DT40 TDP1 no CPT | Six1-Eya2 inh | TDP1 cell CPT | IL-1B inflam inh | CtBP-E1A inh
CCOc1cccc2cc(C(=O)NCc3ccc(Cl)cc3)c(=N)oc12 | 3.7% | ? | -5.2 | ? | -64.7* | 3.8
CN1C(=O)CSc2ccc(NC(=O)N3CCN(c4ccccn4)CC3)cc21 | 7.9% | ? | -1.8 | ? | 53.5 | 4.3
COc1ccccc1CCNC(=O)c1ccc2c(c1)c(C)c(C)n2Cc1ccc(Cl)cc1 | 5.3% | 20.6µM* | / | 23.1µM* | / | /
Cc1cc(C)n(C(=O)CCNC(=O)c2ccccc2Br)n1 | 4.0% | -2.2% | 10.4 | -13.8% | 6.9 | 3.5
O=C(NCc1ccc(Cl)cc1)c1ccc(-n2cccn2)nc1 | 0.0% | -10.3% | 3.5 | -1.4% | 21.3 | -0.6
Clc1ccc(Cn2ncc3c(N4CCOCC4)ncnc32)cc1 | 2.6% | 23.1µM* | -7.7 | ? | -11.2 | -2.9
O=C(CSc1nc2nc3c(cc2c(=O)n1-c1ccccc1)CCCC3)Nc1cccc2ccccc12 | 0.6% | ? | -3.4 | -12.9% | 29.1 | 8.2
CCN1C(=O)c2ccccc2Sc2ccc(NC(=O)N3CCN(c4cc(C)ccc4C)CC3)cc21 | -14.3% | 4.11µM* | / | 5.8µM* | / | /
CC1(Cc2cccc(C#N)c2)C(=O)Nc2c(Cl)cccc21 (configuration not stated) | / | -26.2% | 2.5 | -20.2% | -4.6 | 1.1
Cc1cc2c(cc1S(=O)(=O)N(CCN(C)C)Cc1ccccc1)OCC(=O)N2 | -2.7% | ? | / | 13µM* | / | /
Cc1cccc(CNc2ccc(C(CC(N)=O)NC(=O)c3ccccc3)cc2[N+](=O)[O-])c1 (configuration not stated) | 0.0% | ? | 0.3 | ? | -10.2 | 1.3
CC(C)c1ccc(NC(=O)C2Cc3c(-c4cccc(C(N)=O)c4)ccnc3O2)cc1 (configuration not stated) | / | ? | -4.1 | 16.4µM* | ? | -5.3
